From ChEMBL document CHEMBL3988442, “University of Dundee, Small-Polar-MMV Screening Library” (2021)

Biological target: AMP-activated protein kinase, AMPK (Homo sapiens) (UniProt P54646+O43741+P54619+Q9UGJ0+Q9Y478+Q13131+Q9UGI9)
Assay: AMP-dependent Kinase enzyme assay. An in vitro enzyme assay that detects ADP turnover that is directly proportional to AMPK activity. This uses naive AMPK that is activated during the assay with MK-8722
Assay type: functional
Design: scale not given: direction of the effect not stated beside the values
Details: 30 µM

Row | SMILES | Percent Effect [%]
1 | COCCC(=O)N1CCC(c2nnc(-c3ccsc3)o2)CC1 | 2.43
2 | Cn1ccc(N2CCCC(NC(=O)c3ccc(Cl)o3)C2=O)n1 (stereo not given) | 3.82
3 | NC(=O)[C@@H]1Cc2ccccc2CN1CCC(=O)N1CCOCC1 | -7.78
4 | COCCCN1CC2(CCCN(CCn3cc(Cl)cn3)C2)CCC1=O (stereo not given) | 5.56
5 | O=C(c1cc(C2CC2)nc2onc(-c3ccccc3)c12)N1CC[C@H](O)C1 | 4.74
6 | CC(=O)NCC1CCCN(C(=O)Cc2c(C)noc2C)C1 (stereo not given) | -3.15
7 | CN(Cc1ccncc1)c1cncc(Br)c1 | 3.2
8 | CSc1ccc(C(=O)C2CCCN(C(=O)CCn3cnnn3)C2)cc1 (stereo not given) | 10.2
9 | O=C(NCc1ccc(-n2cncn2)nc1)c1cc(Cl)ccn1 | -4.58
10 | Cc1c(C(=O)N(C)C)cccc1N(C)S(C)(=O)=O | 11.2
11 | Cn1nnnc1SCC1(O)CCCCC1 | 32.1
12 | COc1ccccc1Oc1ncccc1CNC(=O)C1COC(=O)N1 (stereo not given) | -13.1
13 | CN(Cc1csc(-c2cccs2)n1)CC(O)CO (stereo not given) | 5.86
14 | CCN(C)C[C@@H]1CN(C(=O)c2cc(C(F)(F)F)n[nH]2)C[C@@H]1CO | 7.62
15 | NC(=O)c1ccc(NC(=O)N2CCN(c3cccs3)CC2)c(F)c1 | 2.09
16 | CNC(=O)C(c1cccc(Cl)c1)C(C)C (stereo not given) | -6.65
17 | CNC(=O)c1cn2cc(-c3ccc(F)cc3)n(CC=C(C)C)c(=O)c2n1 | 3.81
18 | NC(=O)CC1CCN(Cc2ccccc2OCC(F)(F)F)CC1 | -3.02
19 | O=C1NCCN(Cc2ccccc2)C1CC(=O)N1CCc2n[nH]cc2C1 (stereo not given) | -20.4
20 | CCSc1cc(C(=O)N(C(C)C)C2CC2)ccn1 | 0.102
